Only some compounds are listed: those with a hit (about 2.4% of all), similar ones and a draw of the others.
POLB inh: qHTS Assay for Inhibitors of DNA Polymerase Beta; Pol beta primer extension/strand displacement, fluorescence kinetic; Potency, µM (top dose mostly 114 µM), without a hit: at the top dose activity change, negative = inhibition, usual class: inhibitors; actives 1.3% (n = 340,000); further: on the % scale 0 is the no-effect control and ±100 the full control effect
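Reaction started by 50 nM substrate onto compound-treated Pol beta (10 nM, 15 min preincubation, room temperature); plates read at 0 min and 10 min. Normalized concentration-effect data fitted by four-parameter Hill equation.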
POLI inh: qHTS for Inhibitors of Polymerase Iota | actives 1% (n = 390,000) | Pol iota fluorescent replication assay, 10 min | Potency, µM (titrated, usually from 115 µM), for inactives: top-dose activity, negative = inhibition, actives largely listed as inhibitors | DNA polymerase iota (Homo sapiens), Q9UNA4
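Pol iota at 10 nM preincubated 15 min with compounds at room temperature; reaction started with fluorescent substrate, 50 nM final. Fluorescence read kinetically at 0 and 10 min; buffer-only wells as negative control.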
Pol eta inh: qHTS for Inhibitors of Polymerase Eta. DNA polymerase eta (Homo sapiens), Q9Y253. recombinant Pol eta, fluorescent DNA replication assay. Potency, µM (top dose mostly 114 µM), for inactives: at the top dose activity change, negative = inhibition, actives largely listed as inhibitors. actives 1.2% (n = 390,000). AID 588591, 2011; further: on the % scale 0 is the no-effect control and ±100 the full control effect
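Pol eta (10 nM) was preincubated with compounds for 15 min at room temperature, after which fluorescent replication substrate (50 nM final) was added to start the reaction. Fluorescence was read kinetically at 0 and 10 min.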
POLK inh: qHTS for Inhibitors of Polymerase Kappa. DNA polymerase kappa (Homo sapiens), Q9UBT6. purified Pol kappa, fluorescent DNA synthesis assay, 10 min. Potency, µM (series often up to 107 µM), for inactives: top-dose activity, negative = inhibition, usual class: inhibitors. actives 0.53% (n = 400,000). AID 588579, 2011; further: on the % scale 0 is the no-effect control and ±100 the full control effect
Target sequence (Q9UBT6 whole entry, looked up): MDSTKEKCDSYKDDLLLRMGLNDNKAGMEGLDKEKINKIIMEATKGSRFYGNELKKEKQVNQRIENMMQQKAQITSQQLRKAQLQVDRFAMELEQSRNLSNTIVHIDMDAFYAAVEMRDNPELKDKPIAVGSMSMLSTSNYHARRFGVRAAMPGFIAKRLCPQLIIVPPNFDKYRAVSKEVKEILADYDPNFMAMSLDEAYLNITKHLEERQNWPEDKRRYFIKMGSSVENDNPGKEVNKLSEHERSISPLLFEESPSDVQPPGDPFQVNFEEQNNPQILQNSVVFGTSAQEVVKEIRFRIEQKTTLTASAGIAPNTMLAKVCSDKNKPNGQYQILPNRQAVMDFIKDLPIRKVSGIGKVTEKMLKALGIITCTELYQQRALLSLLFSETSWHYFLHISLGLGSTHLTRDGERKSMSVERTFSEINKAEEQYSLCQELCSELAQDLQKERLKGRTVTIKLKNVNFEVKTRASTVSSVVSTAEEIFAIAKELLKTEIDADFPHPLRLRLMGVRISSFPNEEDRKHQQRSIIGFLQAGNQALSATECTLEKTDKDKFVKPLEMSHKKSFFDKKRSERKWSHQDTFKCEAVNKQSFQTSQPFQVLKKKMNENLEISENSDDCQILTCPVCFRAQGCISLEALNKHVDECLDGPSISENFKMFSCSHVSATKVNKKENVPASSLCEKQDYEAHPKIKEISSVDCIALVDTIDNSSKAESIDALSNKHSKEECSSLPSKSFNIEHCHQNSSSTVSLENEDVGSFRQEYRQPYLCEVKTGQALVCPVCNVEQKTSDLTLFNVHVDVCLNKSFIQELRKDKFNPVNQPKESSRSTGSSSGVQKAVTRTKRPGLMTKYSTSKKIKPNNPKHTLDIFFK
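Kinetic fluorescence screen: compound preincubated 15 min RT with 10 nM enzyme; 50 nM substrate (final) initiates; reads at 0/10 min.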
WRN helicase inh: qHTS for Inhibitors of WRN Helicase. Bifunctional 3'-5' exonuclease/ATP-dependent helicase WRN (Homo sapiens), Q14191. WRN helicase unwinding, fluorescent forked duplex, kinetic. Potency, µM (titrated, usually from 114 µM), for inactives: at the highest dose activity change, negative = inhibition, hits mostly inhibitors. actives 0.46% (n = 360,000). AID 651768, 2012; further: on the % scale 0 is the no-effect control and ±100 the full control effect; nearly all actives have a fitted effect of over 55% in size
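Kinetic fluorescence helicase assay: unwinding of a quenched forked DNA duplex (100 nM final) with 2 mM ATP final raises red fluorescence (525/598 nm). Compounds sat 15 min at room temperature with 20 nM WRN beforehand.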
FEN1 inhibitor: qHTS Assay for the Inhibitors of Human Flap endonuclease 1 (FEN1). Recombinant FEN1 flap cleavage, fluorescence, 15 min. Potency, µM (highest dose often 114 µM), for the others: at the top dose activity change, negative = inhibition, actives largely listed as inhibitors. actives 0.35% (n = 390,000); further: on the % scale 0 is the no-effect control and ±100 the full control effect; nearly all actives have a fitted effect of over 65% in size
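Nuclease activity of 10 nM FEN1 was measured after 15 min of room-temperature exposure to titrated compounds, by adding 50 nM flap substrate and reading plates at 0 and 15 min.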
* = called active by the depositor; ? = inconclusive; / = no result shown; ! = not confirmed by another sample; [ ] = remark or other dose. The call rests on the fitted dose curve; in most records, active means well fitted curve in the direction sought with a large enough effect; inconclusive means small, poorly fitted or top-dose-only effect, or another doubt; inactive means no such curve, though single readings can be large; an effect the other way counts as inactive or inconclusive. Potency means the concentration at half of the fitted maximal effect.

SMILES	POLB inh	POLI inh	Pol eta inh	POLK inh	WRN helicase inh	FEN1 inhibitor
CC(C)C[C@H](NC(=O)[C@@H]1CCCN1C(=O)[C@H](CO)NC(=O)[C@H](Cc1ccccc1)NC(=O)CNC(=O)[C@@H]1CCCN1C(=O)[C@@H]1CCCN1C(=O)[C@@H](N)CCCN=C(N)N)C(=O)O	/	/	/	15%[60.1 µM]	/	/
C(=C\c1nc2ccccc2s1)/c1ccc2c(c1)OCO2	/	1%	/	0%	/	-23%
CCc1ccc(CNC(=O)C2CCCN(c3nnc(C)c4c(C)n(-c5ccccc5)nc34)C2)cc1 (stereo unspecified)	50µM*!	33%	?	-2%	1%	20%
Cc1cc(C(=O)CSc2nnc3ccccn23)c(C)n1-c1ccccc1	29%	27%	-11%	-2%	21%	4%
COc1ccc2cc3cc(C(=O)NC4CC4)sc3nc2c1	79µM*	-20%	-3%	-4%	-4%[57.1 µM]	-8%
CCOc1ccc(/C=C/c2ccc3ccccc3[n+]2C)cc1OCC	/	?	/	45µM*	/	?
CCC(=O)c1ccc(OCC(=O)N2CCN(S(=O)(=O)c3ccc(Cl)s3)CC2)cc1	/	?	45µM*	?	-20%	-13%
O=C(CNC(=O)c1ccc(F)cc1)N/N=C/c1cc(Br)ccc1OC(=O)/C=C/c1ccco1	?	?	56µM*	-19%	-10%[11.6 µM]	15%
COc1ccc2c(c1)c1c(c(=O)n(-c3ccccc3)c(=O)n1CC(=O)Nc1ccc(C)c(C)c1)n2C	52%	-10%	-4%	-16%	/	-12%
CCc1ccc(S(=O)(=O)c2nnn3c2nc(Nc2ccc(NC(C)=O)cc2)c2sccc23)cc1	-5%	79µM*	?	-20%	/	-6%
CCOC(=O)c1c(NC(=O)Cc2coc3cc(C)ccc23)sc2c1CCCC2	-21%	-3%	-14%	-18%	/	-2%
CC(=O)Nc1ccc(/C(C)=N/Nc2nc(Nc3ccccc3)nc(N3CCOCC3)n2)cc1	-7%	98%	-17%	-7%	-3%	-17%
O=C1c2ccccc2C(=O)N1c1ccccc1	/	24%	-11%	5%	-5%	1%
N#Cc1ccccc1Cn1c(=O)n(CCCC(=O)NCc2ccc3c(c2)OCO3)c(=O)c2sccc21	8%	12%	-3%	-20%	/	17%
Cc1cc(C(=O)CSc2nnc(-c3ccncc3)n2-c2ccccc2)c(C)n1C	45µM*	18µM*	?	-24%	?	1%
COc1ccc(OC)c2c(C)c(C)[nH]c12	28µM*	-16%	-17%	-10%	2%	-17%
O=C(O)CN1C(=O)c2ccc(Oc3ccc4c(c3)C(=O)N(CC(=O)O)C4=O)cc2C1=O	25%	-9%	32µM*	-37%	-2%[57.1 µM]	-5%
Cc1ccc(S(=O)(=O)NCC2CCC(C(=O)NCCc3ccccc3)CC2)cc1 (stereo unspecified)	0%	-21%	9%	-17%	/	6%
COc1ccc(CCNC(=O)CCc2c(C)nc3c4cccnc4nn3c2C)cc1OC	33%	18%	-15%	-12%	/	-6%
CC[N+]1(CC(=O)c2ccc(I)cc2)CCCCC1	/	5%	/	-8%	/	14%
COc1ccc(C2(CNC(=O)C(=O)Nc3ccc(C)c(Cl)c3)CCCC2)cc1OC	2%	-1%	-17%	-15%	/	-10%
C#CCOCCOCCOCCNc1nc(N2CCN(C(=O)C(Cc3ccc(O)cc3)n3cc(C(N)CC(C)C)nn3)CC2)nc(N2CCN(C(=O)C(Cc3cc4ccccc4[nH]3)n3cc(C(N)Cc4ccc(O)cc4)nn3)CC2)n1 (stereo unspecified)	35µM*	/	/	/	/	/
NS(=O)(=O)c1ccc(-c2ccc(/C=C3\C(=O)Nc4cc(Cl)ccc43)o2)cc1	?	?	?	-19%	-18%	3%
O=C(Nc1nnc(-c2ccco2)o1)c1ccc(N2C(=O)CCC2=O)cc1	?	22µM*	-4%	-32%	-24%	5%
Cc1cc(F)ccc1NC(=O)CCn1nc(C)c(S(=O)(=O)N2CCCCC2)c1C	2%	-12%	-4%	-1%[60.1 µM]	/	-8%
SMILES	POLB inh	POLI inh	Pol eta inh	POLK inh	WRN helicase inh	FEN1 inhibitor
CCn1c(CC2C(=O)N(C)c3ccccc32)nc2ccccc2c1=O (stereo unspecified)	7%	4%	/	1%	/	-6%
COc1cc2nc(SCc3cccc(Cl)c3)n3nc(CCn4nc(C)cc4C)nc3c2cc1OC	13%	?	-7%	-9%	/	21%
CC1CCN(C(=O)c2ccccc2NC(=O)c2nsc3ccccc23)CC1	31%	-5%	-22%	-2%[60.1 µM]	/	-22%
Cc1ccc(NC(=O)Nc2cnc3ccccc3c2)cc1	20µM*	-5%	-10%	-10%	-20%	9%
CC1=NN(c2cc(Cl)c(S(=O)(=O)O)cc2Cl)C(=O)C1	/	?	22µM*	?	-18%	-16%
CCc1ccc(CNC(=O)Cc2c(C(=O)O)c(C)cn2C)cc1	18%	14%	-13%	-6%[60.1 µM]	/	-4%
N#C/C(=N\Nc1cccc([N+](=O)[O-])c1)C(=O)c1ccc(Br)cc1	5%	?	79µM*	-34%	?	-28%
Cc1c(N=Cc2cc3c(cc2[N+](=O)[O-])OCO3)cccc1[N+](=O)[O-]	/	7.9µM*	?	45µM*	1%[11.6 µM]	?
COc1ccc(/C=N/Nc2cc(C)nc3c(C)cccc23)cc1	25µM*	-13%	?	-18%	?	18µM*
CCOC(=O)c1cc(-c2ccco2)nc2c1c(C)nn2-c1cccc(Cl)c1	28µM*	9%	?	-5%	-10%	7%
O=C(NCC(c1ccc2c(c1)OCO2)N1CCN(c2ccccc2)CC1)c1ccccc1 (stereo unspecified)	-16%	-2%	-13%	-5%[60.1 µM]	/	-19%
CC(C)(C)c1ccc(OCC(=O)NCc2ccco2)c(Br)c1	?	?	45µM*	-23%	-28%	-5%
Cc1cc(C)n(/N=C/c2ccco2)c(=O)c1C#N	40µM*	?	-16%	-13%	-3%	-2%
O=C(c1ccc2c(c1)CCN2S(=O)(=O)c1ccc(Cl)cc1)N1CCN(c2ccccc2F)CC1	-23%	-1%	-8%	0%	/	-14%
CC(C)(O)C(O)COc1c2ccoc2cc2oc(=O)ccc12 (stereo unspecified)	22µM*	?	?	?	-1%	3%

Screening results: PubChem, National Center for Advancing Translational Sciences (NCATS)
